# According to PubChem BioAssay AID777 (Sanford-Burnham Center for Chemical Genomics, 2007):
# Hit rate of the full screen: of about 96,000 compounds, about 19,000 (20%) were called active. A selection follows. Values without a mark were called inactive.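 Rule for the calls: active = blocking of liver enzyme CYP2C9 beyond about 50% at 5 µM (limit read from the data); inactive = the rest.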
# Target: Cytochrome P450 2C9 (Homo sapiens) (UniProt P11712)
# Experiment: blockers of cytochrome P450 2C9 activity – biochemical, luminescence, ADME assay, primary screen (AID 777)
# Details: CYP2C9 Supersomes, luciferin-H conversion, at 5 µM, active compounds read high
# Cytochrome P450 2C9 (Homo sapiens), sequence (P11712 whole entry, looked up): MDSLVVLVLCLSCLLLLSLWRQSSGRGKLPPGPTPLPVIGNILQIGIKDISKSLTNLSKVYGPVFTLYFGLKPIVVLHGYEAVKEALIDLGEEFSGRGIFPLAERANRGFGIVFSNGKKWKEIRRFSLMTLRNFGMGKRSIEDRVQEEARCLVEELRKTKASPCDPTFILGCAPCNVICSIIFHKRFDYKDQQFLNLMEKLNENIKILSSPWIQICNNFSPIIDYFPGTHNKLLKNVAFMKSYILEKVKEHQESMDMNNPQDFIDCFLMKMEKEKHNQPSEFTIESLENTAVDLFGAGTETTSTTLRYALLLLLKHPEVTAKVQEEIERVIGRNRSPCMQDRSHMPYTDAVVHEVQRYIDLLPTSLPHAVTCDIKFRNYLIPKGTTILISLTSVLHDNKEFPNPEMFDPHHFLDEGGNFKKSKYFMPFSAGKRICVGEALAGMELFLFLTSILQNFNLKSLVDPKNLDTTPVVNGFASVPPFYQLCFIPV
row,SMILES,inhibition
1,Cc1nn(-c2cc(Cl)ccc2N)c(=O)c2ccccc12,2.2%
2,COc1ccc(C2CC(=O)n3c(nc4ccccc43)S2)cc1OC (stereo not given),14.4%
3,CCOc1ccc(Cn2nnc(C(=O)NCc3ccccc3)c2N)cc1,-2.2%
4,CCOC(=O)C1(Cc2ccc(O)cc2)NC(c2ccccc2F)C2C(=O)N(C)C(=O)C21 (stereo not given),-15.1%
5,O=C(CSc1nc2cc3c(cc2c(=O)n1CCC1=CCCCC1)OCO3)NCc1ccco1,8.9%
6,Cn1c(-c2ccco2)nc2cc3ccccc3cc21,26.1%
7,Cc1nc2ccc(NC(=O)N3CCC(c4ccccc4)C3)cc2nc1C (stereo not given),51.4% (active)
8,O=C(COc1ccccc1)NCc1ccc2c(c1)OCO2,32.4%
9,CC(C)n1c(SCC(=O)Nc2ccccc2N2CCCCC2)nc2c1c(=O)n(C)c(=O)n2C,87.2% (active)
10,CN(c1nc2ccccc2n2c(-c3ccco3)nnc12)S(=O)(=O)c1ccccc1,15.3%
11,CCc1nc(C)ccc1OCC(=O)N(CC)CC,-6.3%
12,N#Cc1c2c(c(N3CCN(CCO)CC3)n3c1nc1ccccc13)CCCC2,58.2% (active)
13,CS(=O)(=O)c1ccc2nc(NC(=O)C3CCCCC3)sc2c1,7.3%
14,c1ccc2cc(OCCN3CCCC3)ccc2c1,2.2%
15,CCOc1ccc(NC(=O)CCS(=O)(=O)c2ccc3c(c2)CCCN3C(=O)CC)cc1,-0.4%
16,COCCNC(=O)c1onc(CSc2cccc(C)c2)c1C(=O)O,30.2%
17,CCc1nc2ccccc2n(CCOCCOCCn2c(=O)c(CC)nc3ccccc32)c1=O,24.5%
18,Cn1cc(S(=O)(=O)N2CCC(Cc3ccccc3)CC2)c(=O)n(C)c1=O,23.7%
19,COC(=O)c1cn(CC(=O)NCc2cccs2)c2ccccc12,23.2%
20,Cc1ccc(-n2nc3cc(Cl)c(NC(=O)c4ccco4)cc3n2)cc1,15.7%
21,COc1ccc(CN2CC(C(=O)NCCN3CCN(c4ccccc4F)CC3)CC2=O)cc1 (stereo not given),-10.3%
22,CCn1c(SCC(=O)Nc2nc(C)cs2)nnc1C(C)NC(=O)c1ccccc1 (stereo not given),21.2%
23,COn1c(=O)c(=O)n(OC)c2ccccc21,3.2%
24,COc1cc(/C=N\NC(=O)C2C(=O)NCC2c2ccccc2)cc(OC)c1O (stereo not given),-9.3%
25,COc1cc(OC)c(NC(=O)c2ccc(Br)o2)cc1Cl,38.8%

row,SMILES,inhibition
1,CC(=O)Nc1ccc(NS(=O)(=O)c2cc(C)sc2C)cc1,56.5% (active)
2,CC1(C)NC(=O)N(CCOc2cccc(Oc3ccccc3)c2)C1=O,62.5% (active)
3,CCC(=O)c1ccc(OCC(O)CN2C(=O)NC(C)(C)C2=O)cc1 (stereo not given),0.4%
4,Cc1ccc(C)c(NS(=O)(=O)c2cc(Br)cnc2N)c1,63.5% (active)
5,CCCCC(=O)N(c1ccc(OC)cc1)C1C=CS(=O)(=O)C1 (stereo not given),25.7%
6,Nc1cc(OC(=O)c2ccccc2Br)nn1S(=O)(=O)c1ccccc1,61.5% (active)
7,CC(C)NC(=O)CSc1ccccc1C(=O)NCc1ccc2c(c1)OCO2,16.9%
8,Cc1cccc(C)c1NC(=O)N1CC=C(n2c(=O)[nH]c3ccccc32)CC1,-1%
9,O=C(CC1Oc2ccccc2NC1=O)NCCCN1CCN(Cc2ccccc2)CC1 (stereo not given),-28.8%
10,CCCN(CCC)CCNC(=O)c1cc2c(C)nc3ccccc3c2o1,8.6%
11,Cc1ccc(Nc2nc(-c3sc(NC(=O)c4ccccc4)nc3C)cs2)cc1,3.8%
12,CCOC(=O)c1c(C)[nH]c(C(=O)COc2ccc3c(c2)OCO3)c1C,93% (active)
13,COCCNC(=O)C(c1ccc(C)o1)N(Cc1cccs1)C(=O)c1snc(C(N)=O)c1N (stereo not given),3.7%
14,Cc1cc(C)c2cc(CN(Cc3cccs3)Cc3nnnn3CC3CCCO3)c(=O)[nH]c2c1 (stereo not given),75.5% (active)
15,C=CCn1c(SCn2nnc3ccccc3c2=O)nnc1-c1ccc(Cl)cc1,67.1% (active)
16,CC1CC(c2ccccc2)n2nc(NC(=O)c3cccs3)nc2N1 (stereo not given),0.9%
17,COc1ccc(CCn2c(NCCCN3CCOCC3)nc3c2c(=O)[nH]c(=O)n3C)cc1,16.8%
18,CCCC(=O)Nc1ccccc1N1CCN(C(=O)c2ccccc2)CC1,35.7%
19,Cc1ccc(Oc2ccc(N)cc2)cc1,29.2%
20,COc1cccc(OCC(O)CN2CCN(CCO)CC2)c1 (stereo not given),-2.9%
21,CCCn1c(SCC(=O)N2CCc3ccccc32)nnc1-c1ccncc1,45.9%
22,Cn1c(=O)[nH]c(=O)c2c1nc(N(CCO)Cc1ccccc1)n2Cc1ccccc1Cl,25.8%
23,CC12CN(Cc3ccccc3)CC(C)(CN(Cc3ccccc3)C1)C2=NO,-1.5%
24,CCOc1ccc(NC(=O)CSc2nc3c(c(=O)n2-c2ccccc2OC)SCC3)cc1,40.8%
25,COc1ccc(CCNC(=O)c2cc(-c3ccc4c(c3)OCO4)on2)cc1OC,6.7%
